Two compounds from PubChem BioAssay AID485288 (Southern Research Specialized Biocontainment Screening …, 2010) can be followed below.

The target in this test is Large T antigen (Simian virus 40) (UniProt P03070). Briefly: SV40 large T antigen ATPase inhibitors, SAR follow-up, biochemical, ADP-Hunter detection, purified TAg, synthesized compounds, set 3 (AID 485288). Conditions: ADP-Hunter fluorescence; series mostly up to 100 µM.

Each structure is given as a SMILES string. Entries with a potency or affinity are not part of this list. The source made the active and inactive calls. How the calls were made is not given here.

Sequence of Large T antigen (Simian virus 40) (P03070 whole entry, looked up): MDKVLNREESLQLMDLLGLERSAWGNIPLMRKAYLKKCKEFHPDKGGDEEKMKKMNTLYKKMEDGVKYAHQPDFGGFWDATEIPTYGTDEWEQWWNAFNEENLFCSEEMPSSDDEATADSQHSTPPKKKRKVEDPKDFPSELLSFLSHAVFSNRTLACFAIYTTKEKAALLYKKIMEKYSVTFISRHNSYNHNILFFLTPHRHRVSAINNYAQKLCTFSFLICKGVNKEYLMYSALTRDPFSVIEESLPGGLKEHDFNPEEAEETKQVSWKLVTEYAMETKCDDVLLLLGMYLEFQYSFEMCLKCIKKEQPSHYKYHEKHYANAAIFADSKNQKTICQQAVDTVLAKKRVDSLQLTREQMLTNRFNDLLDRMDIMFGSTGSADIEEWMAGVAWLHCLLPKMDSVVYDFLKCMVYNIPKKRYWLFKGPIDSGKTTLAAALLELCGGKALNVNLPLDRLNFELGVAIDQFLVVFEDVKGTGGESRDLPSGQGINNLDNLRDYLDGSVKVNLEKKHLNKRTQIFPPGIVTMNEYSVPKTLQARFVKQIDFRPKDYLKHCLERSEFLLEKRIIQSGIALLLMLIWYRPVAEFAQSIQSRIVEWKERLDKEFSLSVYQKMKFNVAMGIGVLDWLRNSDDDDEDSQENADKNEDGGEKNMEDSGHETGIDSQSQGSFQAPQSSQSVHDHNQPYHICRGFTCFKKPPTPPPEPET

On to `CC(C)(c1ccccc1)c1ccc(O)cc1`, for which the result was inactive. As to `Cc1cc(C(C)(C)c2ccc(O)c(C)c2)ccc1O`, the result was inactive.
